esBAF inh = Bmi1 luciferase reporter increase in mESCs, primary screen, esBAF inhibitor project, mouse ES cells, Bmi1 luciferase knock-in, single point; 24 h; 100% = twice the neutral-well signal; reporter increase, % at 12.5 µM; 2% of 350,000 active; AID 602393, 2012; in the data active = activation above about 40%;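 also: 0% = median of the plate's neutral control wells and 100% = double that signal; a rise in the Bmi1 reporter signal indicates esBAF inhibition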
Wnt act = Wnt/beta-catenin pathway activators, primary screen, cell-based, plate reader, single point | Wnt/beta-catenin reporter cell assay, activator | activation, % at 9.35 µM | 1.2% of 300,000 active; in the data active = activation above about 30%, passing the limit was not always enough;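 also: 0% = neutral control wells and 100% = positive control wells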
PHOSPHO1 block = PubChem AID 1565; inhibition, % at 13.3 µM; Phosphoethanolamine/phosphocholine phosphatase (Homo sapiens), Q8TCT1; recombinant PHOSPHO1, absorbance phosphatase assay; 1.1% of 290,000 active; in the data active = inhibition above about 60%
Target sequence (Q8TCT1 whole entry, looked up): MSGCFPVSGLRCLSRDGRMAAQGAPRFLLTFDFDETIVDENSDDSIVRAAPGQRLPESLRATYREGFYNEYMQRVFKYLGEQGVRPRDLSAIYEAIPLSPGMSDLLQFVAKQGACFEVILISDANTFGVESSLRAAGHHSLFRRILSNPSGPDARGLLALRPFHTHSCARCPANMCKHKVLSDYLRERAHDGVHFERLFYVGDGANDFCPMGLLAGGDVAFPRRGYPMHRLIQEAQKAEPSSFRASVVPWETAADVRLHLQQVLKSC
APOBEC3G inh = APOBEC3G DNA deaminase inhibitors, primary screen, biochemical, fluorescence, single-stranded DNA substrate, uHTS. DNA dC->dU-editing enzyme APOBEC-3G (Homo sapiens), Q9HC16. recombinant A3G, ssDNA deamination FAM/TAMRA fluorescence. 0.28% of 330,000 active. inhibition, % at 20 µM. AID 493012, 2011;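 active = inhibition of at least 40% at 20 µM, with no more than 30% in the related APOBEC3A deaminase screen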;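 also: plate controls were DMSO wells with A3G for no effect and wells lacking A3G enzyme for full effect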
MITF TRPM1 HTS = activators of MITF-driven TRPM1 promoter reporter, primary screen, cell-based, SK-MEL-5, luciferase, single point; SK-MEL-5 TRPM1-promoter luciferase, 24 h; % of positive control, neutral wells = 0; activation, % at 12.5 µM; 0.75% of 300,000 active; AID 588334, 2011;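 active = mean activation of at least 80% with every replicate also reaching 80%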;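 also: 0% = neutral control wells and 100% = parthenolide positive control wells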
A3A deaminase = APOBEC3A ssDNA deaminase inhibitors, primary screen, selectivity assay for APOBEC3G inhibitor project, biochemical, FAM/TAMRA oligo cleavage fluorescence. DNA dC->dU-editing enzyme APOBEC-3A (Homo sapiens), P31941. recombinant A3A, FAM/TAMRA ssDNA deamination fluorescence. inhibition, % at 20 µM. 0.41% of 330,000 active. AID 493011, 2011;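 active = at least 40% inhibition at 20 µM here, with at most 30% in a related deaminase screen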;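 also: plate controls were A3A with DMSO for no effect and wells lacking A3A enzyme for full effect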
Target sequence (P31941 whole entry, looked up): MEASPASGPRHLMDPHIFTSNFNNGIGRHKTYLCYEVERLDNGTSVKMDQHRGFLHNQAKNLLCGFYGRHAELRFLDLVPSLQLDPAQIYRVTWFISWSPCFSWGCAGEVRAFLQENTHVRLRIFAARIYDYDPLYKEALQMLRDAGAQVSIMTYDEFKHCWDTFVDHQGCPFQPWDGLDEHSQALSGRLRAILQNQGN
A3G conf = APOBEC3G deaminase inhibitor retest, confirmation, biochemical, fluorescence, single-stranded DNA substrate, single concentration | 72% of 890 active | shares compounds with APOBEC3G inh | recombinant A3G ssDNA deaminase, UDG/FAM-TAMRA fluorescence | inhibition, % at 20 µM;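 active = inhibition reaching a set limit in any replicate at 20 µM, the limit being 80% of the first screen's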
UDG A3G counter = E. coli UDG inhibitors, confirmation, counter-screen for APOBEC3G inhibitor project, biochemical, single concentration, fluorescence, FAM/TAMRA oligo; shares compounds with APOBEC3G inh; inhibition, % at 20 µM; UDG counterscreen; AID 504715, 2011; 710 tested, under 10 active;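 active = compounds giving 40% or more inhibition at 20 µM in any one of the three replicates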;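 also: plate controls were DMSO wells with UDG and oligo for no effect and DMSO wells lacking both for full effect; inhibitors lower the FAM signal released by uracil excision and alkaline cleavage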
* hit, by the source's call; nt = not tested or not shown. Compounds with a hit are over-represented: about 3.6% of the library has one in this group of screens.

SMILES | esBAF inh | Wnt act | PHOSPHO1 block | APOBEC3G inh | MITF TRPM1 HTS | A3A deaminase | A3G conf | UDG A3G counter
O=C(Nc1ccc(F)cc1)c1cccc(C(=O)Nc2ccc(F)cc2)c1 | 11 | -1 | 47 | -7 | 0 | -5 | nt | nt
CCOCCCn1c(-c2ccc(Cl)cc2)n[nH]c1=S | -1 | nt | 99* | 53* | nt | 0 | 62* | -3
O=C(COc1ccccc1[N+](=O)[O-])Nc1ccc(NC(=O)c2cc3ccccc3o2)cc1 | nt | -11 | 41 | -1 | -14 | 8 | nt | nt
CCCCCn1c(=O)c2ccccc2n2c(=S)[nH]nc12 | -3 | -1 | -42 | 43* | -7 | -6 | 76* | -1
c1cc(SSc2ccncc2)ccn1 | nt | 1 | 33 | 65* | -6 | 5 | 71* | nt
O=[N+]([O-])c1cccc(/C=N/n2c(COc3ccccc3)n[nH]c2=S)c1 | -8 | 0 | 27 | 59* | -2 | 0 | 73* | -3
COc1ccc(C(=O)C(OC(=O)c2ccccc2Cl)c2ccccc2)cc1 (stereo not given) | nt | nt | -16 | -6 | 71 | 1 | nt | nt
CN1CCc2c(sc3c2C(=O)NC(c2ccccc2)N3)C1 (stereo not given) | nt | 20 | 13 | -7 | 2 | -3 | nt | nt
Cc1ccc(-c2n[nH]c(=S)n2/N=C/c2ccncc2)cc1 | nt | -1 | -29 | 53* | 4 | -2 | 65* | 7
CN(C)C(=O)C[C@@H]1C[C@H]2c3cc(NC(=O)C4CCOCC4)ccc3O[C@H]2[C@@H](CO)O1 | 1 | nt | nt | nt | nt | nt | nt | nt
Cc1cc(-c2n[nH]c(=S)n2/N=C/c2ccc(C)s2)n[nH]1 | nt | 0 | 49 | 55* | -10 | 5 | 72* | -3
C[C@@H]1CN([C@H](C)CO)C(=O)c2cc(NC(=O)CCC(F)(F)F)ccc2O[C@@H](C)CCCCO[C@@H]1CN(C)Cc1ccc2c(c1)OCO2 | 2 | nt | nt | nt | nt | nt | nt | nt
Cc1ccc(C(=O)Nc2ccc3ncccc3c2)cc1 | -66 | 22 | 37 | -5 | -47 | -1 | nt | nt
Cc1cc(NCCCn2ccnc2)n2nc(C)c(-c3ccc(Cl)cc3)c2n1 | 0 | nt | 8 | -4 | 6 | -2 | nt | nt
Cc1ccc(S(=O)(=O)N(C)C[C@@H]2Oc3ccc(NS(=O)(=O)c4cn(C)cn4)cc3C(=O)N([C@H](C)CO)C[C@H]2C)cc1 | 8 | nt | nt | nt | nt | nt | nt | nt
O=C(/C=C/c1cc[n+](CC(=O)c2ccc3cccc4c3c2CC4)cc1)c1ccc2cccc3c2c1CC3 | nt | nt | -98 | 54* | 2 | 19 | 55* | nt
Cc1ccc(NNC(=O)c2ccno2)cc1C | nt | 4 | 21 | 42* | nt | -4 | 39* | -3
COc1cccc(/C=N/n2c(-c3cc(C)[nH]n3)n[nH]c2=S)c1 | nt | 4 | -61 | 49* | -10 | -3 | 83* | -2
O=C(CSc1ccccc1)Nc1nnc(COc2ccc(Cl)cc2)s1 | nt | 0 | 78* | 44* | 9 | 7 | 58* | -6
O=C(Cc1ccccc1)NNC(=S)NC(=O)c1cccnc1 | nt | -1 | 15 | 43* | nt | -4 | 14 | 1
CCN(CC)c1ccc(NC(=O)Nc2ccccc2)cc1 | 16 | 23 | nt | -6 | 62 | -2 | nt | nt
CCS(=O)(=O)Nc1ccc2c(c1)C(=O)N(C)C[C@@H](OC)[C@@H](C)CN(Cc1nccs1)[C@@H](C)CO2 | 1 | nt | nt | nt | nt | nt | nt | nt
O=C(Cc1ccccn1)N[C@H]1CC[C@H](CCn2cc(-c3cccnc3)nn2)O[C@H]1CO | 0 | nt | nt | nt | nt | nt | nt | nt
